{
  "source": "PubChem BioAssay AID492956",
  "about": "(The Scripps Research Institute Molecular Screening Center, 2010)",
  "note": "Where “and” joins values, the source holds several entries; their conditions need not be identical. Equal entries are not always repeated. In all, about 340,000 compounds went through this assay and about 3,300 (0.97%) were called active. The full list was thinned out, with actives kept by preference. A number with no mark means an inactive call.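 How the source made its calls: active means inhibition above the mean over all tested compounds plus 3 SD (cut at about 30% in these data); inactive means the rest.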",
  "data": [
    {"biological_target": "Platelet-activating factor acetylhydrolase 2, cytoplasmic (Homo sapiens) (UniProt Q99487)", "test": "PAFAH2 enzyme inhibitors, primary screen, biochemical, fluorescence polarization, human (AID 492956);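 further: inhibitors block probe labeling of enzyme so polarization drops; 0% = enzyme with DMSO and 100% = wells lacking PAFAH2 protein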", "conditions": "recombinant PAFAH2, FP-rhodamine activity probe, at 3.39 µM, hits give high values", "values": [
      {"smiles": "Cc1ccc(NC(=O)C2CC2)cc1S(=O)(=O)N1CCOCC1", "inhibition": "-3.1%"},
      {"smiles": "CCOc1cccc(/C=N/N2C(=O)CSC2=S)c1O", "inhibition": "21.4%"},
      {"smiles": "O=C(O)CC(c1ccccc1F)N1Cc2ccccc2C1=O", "note": "(stereo unspecified)", "inhibition": "3.09%"},
      {"smiles": "COc1ccc(C(=O)O/N=C(\\N)Cc2ccc(Cl)cc2Cl)cc1OC", "inhibition": "85.3% (active)"},
      {"smiles": "C=CCc1c(C)nc2cc(-c3ccccc3)[nH]n2c1=O", "inhibition": "0.26%"},
      {"smiles": "COC(=O)C1CCN(C(=O)c2ccc3oc(Cc4ccc(Cl)cc4)nc3c2)CC1", "inhibition": "-2.24%"},
      {"smiles": "COc1ccc(C(=O)n2nc(-c3ccc(Cl)cc3)nc2N)cc1OC", "inhibition": "3.15%"},
      {"smiles": "O=C(c1c(F)cccc1F)N1CCN(c2ncc(Br)cn2)CC1", "inhibition": "9.7%"},
      {"smiles": "CCn1c(Cc2ccc(OC)cc2)nnc1SCC(=O)Nc1ccc(N2CCOCC2)cc1", "inhibition": "-3.23%"},
      {"smiles": "CC(N=Cc1nc(-c2ccccc2)oc1O)c1ccccc1", "note": "(stereo unspecified)", "inhibition": "21%"},
      {"smiles": "COc1ccc(C(=O)Nc2cccc(/C=C(/CCC(=O)O)c3nc4ccccc4s3)c2)cc1", "inhibition": "-4.68%"},
      {"smiles": "C=CCNc1nnc(SCC(=O)N2CCCCC2)c2ccccc12", "inhibition": "-3.63%"},
      {"smiles": "COc1ccc(SCc2noc(C(=O)NCC3CCCO3)c2C(=O)O)cc1", "note": "(stereo unspecified)", "inhibition": "0.7%"},
      {"smiles": "COc1ccc(C(=O)ON=C2c3ccccc3-c3ccccc32)cc1OC", "inhibition": "72.8% (active)"},
      {"smiles": "COc1ccccc1NC(=O)COC(=O)c1ccccc1SCC(=O)N1CCCC1", "inhibition": "16.2%"},
      {"smiles": "O=C(OCc1ccccc1F)c1ccc2c(c1)OCCO2", "inhibition": "14.7%"},
      {"smiles": "COc1cc(C(c2c(NC(=O)c3ccco3)sc(C)c2C)N2CCOCC2)cc(OC)c1OC", "note": "(stereo unspecified)", "inhibition": "2.1%"},
      {"smiles": "S=c1[nH]nc(/C=C/c2ccccc2)o1", "inhibition": "-11.5%"},
      {"smiles": "O=C1CSC(=S)N1/N=C/c1ccc(O)c([N+](=O)[O-])c1", "inhibition": "38.1% (active)"},
      {"smiles": "CCOc1ncccc1C(=O)OCC(=O)Nc1cccc(S(=O)(=O)N2CCCCCC2)c1", "inhibition": "60% (active)"},
      {"smiles": "Cc1oc2cc([N+](=O)[O-])c(O)c([N+](=O)[O-])c2c1C(=O)c1ccc(Br)cc1", "inhibition": "8.04%"},
      {"smiles": "COc1ccc(Cc2n[nH]c(=S)n2NC(=O)Nc2ccc(C)cc2)cc1", "inhibition": "-2.45%"},
      {"smiles": "COc1ccccc1CNC(=O)COC(=O)CNS(=O)(=O)c1ccc(NC(C)=O)cc1", "inhibition": "-2.61%"},
      {"smiles": "CCCCCNC(=O)C1c2ccccc2Oc2ccccc21", "inhibition": "-0.79%"},
      {"smiles": "COc1cccc(/C=N/Nc2ccc(S(=O)(=O)Nc3ccccc3C(=O)O)cc2[N+](=O)[O-])c1O", "inhibition": "27.3%"},
      {"smiles": "COc1cccc(C(=O)n2ccc(-c3cccs3)n2)c1", "inhibition": "31.8% (active)"},
      {"smiles": "COC(CCN(C)C)(c1ccccc1)c1ccccc1", "inhibition": "3.5%"},
      {"smiles": "Cc1ccc(/C=C/C(=O)OCC(=O)Nc2cccnc2Cl)cc1", "inhibition": "30.3% (active)"},
      {"smiles": "O=C(Nc1nnc(SCc2c(Cl)cccc2Cl)s1)C1CCCO1", "note": "(stereo unspecified)", "inhibition": "35.8% (active)"},
      {"smiles": "CCOC(=O)c1ccccc1OC(=O)Oc1ccccc1C(=O)OCC", "inhibition": "2.01%"},
      {"smiles": "CC(C)(C)c1csc(NC2=NS(=O)(=O)c3ccccc32)n1", "inhibition": "36.9% (active)"},
      {"smiles": "CSc1nc(-c2ccco2)nn1C(=O)c1ccccc1Cl", "inhibition": "0.54%"},
      {"smiles": "CCC(CC)c1nnc(NC(=O)c2nn(C)c(=O)c3ccccc23)s1", "inhibition": "0.88%"},
      {"smiles": "Cc1cc(C(=O)NCCc2ccc(Cl)cc2)c(C)o1", "inhibition": "4.91%"},
      {"smiles": "O=C1COc2ccc(C(=O)COC(=O)CCOc3ccccc3)cc2N1", "inhibition": "0.36%"},
      {"smiles": "CC(C)NC(=O)NC(=O)COC(=O)c1ccc(NC(=O)CC#N)cc1", "inhibition": "14.3%"},
      {"smiles": "FC(F)Oc1ccccc1C1CC(c2ccc(Br)s2)Nc2ncnn21", "note": "(stereo unspecified)", "inhibition": "4.45%"},
      {"smiles": "COc1ccc(S(=O)(=O)N2CCCCCC2)cc1NC(=O)Cc1ccc(OC)c(OC)c1", "inhibition": "14.1%"},
      {"smiles": "NC(=O)COC(=O)c1cc(S(=O)(=O)N2CCN(c3ccccc3)CC2)ccc1Cl", "inhibition": "5.41%"},
      {"smiles": "C/C(Cn1nnc2ccccc21)=N\\OC(=O)c1cc(F)c(F)cc1Cl", "inhibition": "75.7% (active)"},
      {"smiles": "O=C(OC1CCOC1=O)c1cccc(S(=O)(=O)Nc2ccc(F)cc2)c1", "note": "(stereo unspecified)", "inhibition": "9.72%"},
      {"smiles": "S=C(NCc1ccco1)NCc1ccccc1Cl", "inhibition": "2.25%"},
      {"smiles": "O=C(O)c1ccc(NN=CC2=C(N3CCOCC3)/C(=C/c3ccccc3)CC2)cc1", "inhibition": "1.44%"},
      {"smiles": "CCC(=O)N(Cc1ccccc1)c1ccccn1", "inhibition": "-1.23%"},
      {"smiles": "COc1cccc2oc(CCc3ccccc3)cc(=O)c12", "inhibition": "6.23%"},
      {"smiles": "O=C(C[C@@H]1C/C=C\\CCC(=O)OC[C@@H]2CCCN2C1=O)NCCO", "inhibition": "15.7%"},
      {"smiles": "O=C(NCc1cc(C(F)(F)F)cc(C(F)(F)F)c1)C1CC(c2cccc(F)c2)=NO1", "note": "(stereo unspecified)", "inhibition": "6.39%"},
      {"smiles": "COc1ccccc1C(=O)NC(=S)NC12CC3CC(CC(C3)C1)C2", "inhibition": "-0.29%"},
      {"smiles": "O=C(COC(=O)c1cc2c(s1)CCCC2)NCc1ccccc1Cl", "inhibition": "67% (active)"},
      {"smiles": "CS(=O)(=O)c1ccc(C(=O)OCC(=O)NNC(=O)COc2ccc(Cl)cc2)cc1", "inhibition": "1.43%"},
      {"smiles": "O=C(OCCOc1ccccc1F)c1cc(S(=O)(=O)N2CCOCC2)ccc1F", "inhibition": "-1.58%"},
      {"smiles": "C#CC(C)(C)NC(=O)c1cnc(-c2ccccc2)nc1-c1ccccc1", "inhibition": "-1.01%"},
      {"smiles": "CCOc1ccc(S(=O)(=O)N2CCCCC2)cc1NC(=O)CN1CCCC1c1cccs1", "note": "(stereo unspecified)", "inhibition": "-0.88%"},
      {"smiles": "COc1ccc(C(=O)COC(=O)c2ccc([N+](=O)[O-])s2)cc1OC", "inhibition": "18.3%"},
      {"smiles": "O=C(CCNC(=O)c1ccc(Cl)cc1)NC1CCCc2ccccc21", "note": "(stereo unspecified)", "inhibition": "0.23%"},
      {"smiles": "CCOc1ccc(/C=C/C(=O)OCC(=O)c2ccccc2OC)cc1OC", "inhibition": "6.36%"},
      {"smiles": "CCOC(=O)c1oc2c(CN3CCN(CCO)CC3)c(O)c(CC)cc2c(=O)c1-c1nc2ccccc2s1", "inhibition": "-4.68%"},
      {"smiles": "COc1ccc(C(=O)OCC(=O)c2ccc(Cl)s2)c(OC)c1OC", "inhibition": "65.5% (active)"},
      {"smiles": "CCN(CC)CCn1c2ccc(Cl)cc2c2nc(C)sc21", "inhibition": "-2.76%"},
      {"smiles": "Cc1cc(C)n(CCNCc2c(C(=O)N3C[C@@H](C)O[C@@H](C)C3)nc3ccc(Cl)cn23)n1", "inhibition": "0.53%"},
      {"smiles": "Nc1nc(Br)c2ccccc2c1-c1ccc(F)cc1", "inhibition": "0.32%"},
      {"smiles": "CC1CCCCC1NC(=O)CO/N=C/c1ccc(OC(F)F)cc1", "note": "(stereo unspecified)", "inhibition": "5.23%"},
      {"smiles": "COc1nc(N=C(N)N)nc2c(C)cccc12", "inhibition": "6.78%"},
      {"smiles": "O=C(COC(=O)c1ccc[nH]c1=O)Nc1ccc2c(c1)OC(F)(F)O2", "inhibition": "-3.01%"},
      {"smiles": "COc1ccccc1CNC(=O)COC(=O)c1sc(C)nc1C", "inhibition": "36.3% (active)"},
      {"smiles": "Cc1ccc(Cl)cc1NC(=O)COC(=O)CC(C)(C)C", "inhibition": "6.71%"},
      {"smiles": "O=C(COC(=O)c1ccccc1SCC(=O)N1CCCC1)Nc1ccccc1OC(F)F", "inhibition": "49.4% (active)"},
      {"smiles": "COc1ccc(C(=O)OCC(=O)Nc2cccc(C(C)=O)c2)cc1OC", "inhibition": "81.3% (active)"},
      {"smiles": "CC(C)N(Cc1ccccc1)C(=O)COC(=O)c1ccccc1SCC(=O)N1CCCC1", "inhibition": "-10.1%"},
      {"smiles": "C=CCn1c(=S)[nH]c2nc3c(cc2c1=O)COC(C)(C)C3", "inhibition": "6.59%"},
      {"smiles": "COc1ccc(NC(=O)COC(=O)c2n[nH]c3ccccc23)c(OC)c1", "inhibition": "7.22%"},
      {"smiles": "O=C(COC(=O)/C=C/c1cccs1)NC1CCCCC1", "inhibition": "80.5% (active)"},
      {"smiles": "CCc1cc(CNC(=O)CC2C(=O)NCCN2Cc2ccccc2C(F)(F)F)on1", "note": "(stereo unspecified)", "inhibition": "-1.63%"},
      {"smiles": "O=C(O)Cc1csc(-c2cccc(Oc3ccccc3)c2)n1", "inhibition": "3.06% and 0.17%"},
      {"smiles": "Oc1oc(-c2ccccc2Br)nc1/C=N/c1ccccn1", "inhibition": "68% (active)"},
      {"smiles": "Cc1cc(C)nc(NC(=O)c2cccc([N+](=O)[O-])c2)c1", "inhibition": "-7.58%"},
      {"smiles": "O=c1oc(-c2ccco2)nc2sc3c(c12)CCCCC3", "inhibition": "46.4% (active)"},
      {"smiles": "CC(=O)Nc1ccc(S(=O)(=O)NC(C)C(=O)OCC(=O)NC2CCCC2)cc1", "note": "(stereo unspecified)", "inhibition": "-5.65%"},
      {"smiles": "O=S(=O)(O)c1cc2onnc2c2ccccc12", "inhibition": "18.2%"},
      {"smiles": "CC(=O)Nc1ccc(NC(=O)C(C)OC(=O)c2ccccc2C(=O)c2ccc(Cl)c([N+](=O)[O-])c2)cc1", "note": "(stereo unspecified)", "inhibition": "-5.1%"},
      {"smiles": "O=C(c1cccnc1)N(Cc1ccccc1)C(=O)c1cccnc1", "inhibition": "3.92%"},
      {"smiles": "COc1ccc(C(C(=O)NCc2ccccc2)N(Cc2cccs2)C(=O)c2cnccn2)cc1", "note": "(stereo unspecified)", "inhibition": "2.03%"},
      {"smiles": "Cc1nc(N)nc(Cl)c1CCC1OCCO1", "inhibition": "-3.02%"},
      {"smiles": "Cc1ccc(NS(=O)(=O)c2cn(C)c(=O)n(C)c2=O)c(C)c1", "inhibition": "1.4%"},
      {"smiles": "O=C(Cn1nnc2ccccc2c1=O)NCc1ccc(Cl)cc1", "inhibition": "4.44%"},
      {"smiles": "COc1ccccc1CSc1ncc(-c2ccc([N+](=O)[O-])cc2)[nH]1", "inhibition": "12%"},
      {"smiles": "COc1ccc(OC)c(/C=C/C(=O)OCC(=O)Nc2ccc3c(c2)OCCO3)c1", "inhibition": "43.7% (active)"},
      {"smiles": "CCC(=O)Nc1ccc(C(=O)NNC(=O)c2ccc(Cl)cc2)cc1", "inhibition": "-2.08%"},
      {"smiles": "O=C(COC(=O)c1ncc(Cl)c(Cl)c1Cl)NCc1ccccc1", "inhibition": "-0.64%"},
      {"smiles": "CC1CC(C)CN(C(=O)COC(=O)c2ccc3ncsc3c2)C1", "note": "(stereo unspecified)", "inhibition": "9.71%"},
      {"smiles": "O=C(CC1Sc2ccccc2NC1=O)NNc1ccc(Cl)c(Cl)c1", "note": "(stereo unspecified)", "inhibition": "6.55%"}
    ]}
  ]
}
